Screens (PubChem BioAssay)
Sampled rows, rich in hits. Any-hit rate of the full collection: about 2.4%.
Cruzain inh noDet = qHTS Assay for Promiscuous and Specific Inhibitors of Cruzain (without detergent); purified cruzain, Z-FR-AMC fluorescence, no detergent; 200,000 tested, 2.3% active; Cruzipain (Trypanosoma cruzi), P25779; Potency, µM, most hits filed as inhibitors; note: nearly all actives have a fitted effect of over 40% in size
Target sequence (P25779 123-467 limits assumed): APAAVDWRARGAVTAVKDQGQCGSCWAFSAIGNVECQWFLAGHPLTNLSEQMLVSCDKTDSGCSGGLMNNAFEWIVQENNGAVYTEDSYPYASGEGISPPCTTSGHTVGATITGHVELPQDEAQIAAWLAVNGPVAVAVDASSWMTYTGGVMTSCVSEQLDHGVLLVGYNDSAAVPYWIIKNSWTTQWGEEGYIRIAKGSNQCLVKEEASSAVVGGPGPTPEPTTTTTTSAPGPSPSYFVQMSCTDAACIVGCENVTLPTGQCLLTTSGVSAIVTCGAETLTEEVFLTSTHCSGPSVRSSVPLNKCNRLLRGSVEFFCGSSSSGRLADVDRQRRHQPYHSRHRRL
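Detergent-free condition (0.00005% Triton X-100) in acetate buffer pH 5.5 with DTT. 1.5 nM enzyme and compound were pre-mixed 15 min, then 2 uM Z-FR-AMC substrate added; reaction progress from fluorescence change between first and third reads (60 s).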
Cruzain Triton = qHTS Assay for Promiscuous and Specific Inhibitors of Cruzain (with detergent). AID 1478, 2009. 200,000 tested, 0.43% active. purified cruzain, Z-FR-AMC fluorescence, 0.01% Triton. Potency, µM, most hits filed as inhibitors. Cruzipain (Trypanosoma cruzi), P25779; note: nearly all actives have a fitted effect of over 40% in size
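15 min RT preincubation of 1.5 nM cruzain with compound, then 2 uM Z-FR-AMC added; kinetic AMC fluorescence, 60 s delta. Triton X-100 0.01%, pH 5.5.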
Each line names hits and unclear results; the compound was inactive in the other large screens. Calls come from the whole dose curve; as a rule, active = well fitted curve in the direction sought with a large enough effect; inconclusive = small, poorly fitted or top-dose-only effect, or another doubt; inactive = no such curve, though single readings can be large; an effect the other way counts as inactive or inconclusive.

O=C(Cn1c(=O)n(Cc2ccc(C(=O)NCc3ccccc3Cl)cc2)c(=O)c2ccccc21)Nc1ccc(F)c(Cl)c1	Cruzain inh noDet 7.94µM
Cc1cc(=O)oc2cc(OC(C)C(=O)N3CCOCC3)ccc12 (stereo not drawn)	none
COC(=O)c1ccc(-c2nc3cc(Cl)c(N)cc3s2)cc1	Cruzain inh noDet 7.94µM
COc1ccc(-c2c(C#N)c(SCC(=O)Nc3ccc(Br)cc3)nc(C)c2C(=O)Nc2ccccc2)cc1	Cruzain inh noDet 10µM
CN1C(=O)C2(c3ccccc31)N(c1ccc(F)c(Cl)c1)C(=O)CS2(=O)=O (stereo not drawn)	Cruzain inh noDet inconclusive
C[C@@H](C(=O)Nc1ccc2ccccc2c1)[C@@H]1C[C@@]1(C)[C@@H](NC(=O)c1ccccc1)c1ccccc1	Cruzain inh noDet inconclusive
O=c1c2c(n3nnnc3n1Cc1ccccc1)-c1ccccc1CC21CCCC1	Cruzain inh noDet 25.1µM
CCOc1ccccc1NC(c1nnc(-c2ccccc2)o1)c1ccc(F)cc1Cl (stereo not drawn)	none
COc1ccc(-c2csc(N(CCc3ccccc3)C(=O)COc3ccccc3)n2)cc1	Cruzain inh noDet 13µM
Cc1ccc(CSC2=Nc3sccc3C3=NC(=O)CN23)cc1	Cruzain inh noDet 20µM
O=C1COc2cc(S(=O)(=O)CCC(=O)NC3CCCCC3)c(Cl)cc2N1	none
Clc1cccc(CSc2nnc(C3CCNCC3)o2)c1	none
Cc1ccc(NC(=O)C2CCC(CNS(=O)(=O)c3cccs3)CC2)cc1C (stereo not drawn)	none
Cc1ccc(N2C(=O)CS(=O)(=O)C23C(=O)N(Cc2ccccc2C)c2ccccc23)cc1Cl (stereo not drawn)	Cruzain inh noDet 2µM
O=C(/C=C/c1cccc([N+](=O)[O-])c1)c1ccccc1	none
CCOC(=O)c1ccc(OCC2c3cc(OC)c(OC)cc3CCN2C(=O)c2ccc(S(=O)(=O)N3CCCC3)cc2)cc1 (stereo not drawn)	Cruzain inh noDet inconclusive
O=C1c2cccc3cccc(c23)C(=O)N1OS(=O)(=O)c1ccccc1	none
Cc1ccc(-n2nnnc2C(Cl)c2nnnn2-c2ccc(C)cc2)cc1	none
Cc1ccc(C)c(CN2C(=O)C3(c4ccccc42)N(c2cccc(C(F)(F)F)c2)C(=O)CS3(=O)=O)c1 (stereo not drawn)	Cruzain inh noDet 1.3µM
O=C(Nc1cc(Cl)cc(Cl)c1)c1ccc(F)c(S(=O)(=O)N2CCCC2)c1	Cruzain inh noDet 25µM
Cc1nn(-c2ccccc2)c(Cl)c1C1C(C#N)=C(N)Oc2c1c(=O)oc1ccccc21 (stereo not drawn)	Cruzain inh noDet 16µM
CC(C)Oc1ccc(CNC(=O)c2ccc3c(c2)nc2n3CCOC2)cc1	none
O=C(Nc1nc(-c2ccccc2)cs1)c1cccs1	none
O=C(Nc1nc2ccc(Cl)cc2s1)c1ccc(Br)o1	Cruzain inh noDet 20µM
O=c1c2ccccc2nc2n1CCC2	Cruzain inh noDet 12.6µM, Cruzain Triton inconclusive
O=C(Nc1ccc(Br)cc1)c1ccc(F)c(S(=O)(=O)N2CCCc3ccccc32)c1	Cruzain inh noDet inconclusive
COc1ccc(NC(=O)c2cn(-c3ccccc3)nc2-c2ccc(C)cc2)cc1	none
CC(=O)c1cccc(NC(=O)CCc2c(C)nc3c(-c4ccc(F)cc4)c(C)nn3c2C)c1	none
COc1ccc(-c2csc(Nc3cccnc3)n2)cc1OC	none
N#Cc1ccccc1NC(=O)CSc1nc(-c2ccccc2)cc(C(F)(F)F)c1C#N	none
COc1ccccc1Nc1nc(-c2c(C)[nH]c3ccccc23)cs1	Cruzain inh noDet 25µM
COc1ccc(-n2c(=O)cc(N3CCN(c4ccccc4)CC3)[nH]c2=O)cc1	none
Cc1ccnc(NC(=S)NC(=O)/C=C/c2ccccc2)c1	Cruzain inh noDet inconclusive
Cc1ccc(-c2nnc(Nc3cccc(Br)c3)c3ccccc23)cc1S(=O)(=O)N1CCCCC1	Cruzain inh noDet 6.3µM
O=C(CSc1nc2c([nH]c3ccccc32)c(=O)n1-c1cccc(Cl)c1)c1ccccc1	none
CC(C)COc1ccc(C(=O)N2CCN(CCc3ccccn3)CC2)cc1	none
Cc1cc(C)cc(N2C(=O)CS(=O)(=O)C23C(=O)N(C)c2ccccc23)c1 (stereo not drawn)	none
CCCCc1ccc(NC(=O)c2ccc3c(c2)CCN3S(=O)(=O)c2ccccc2)cc1	Cruzain inh noDet inconclusive
O=C(NC1(C(F)(F)F)NC(=O)N(CCc2ccccc2)C1=O)c1ccccc1Cl (stereo not drawn)	none
CCOP(=O)(OCC)C(Nc1ccccc1)c1ccc2c(c1)OCO2 (stereo not drawn)	Cruzain inh noDet 12.6µM
COc1ccccc1CN(Cc1cc2cc(C)ccc2[nH]c1=O)Cc1nnnn1Cc1ccco1	none
Cc1sc2ncnc(Sc3ccccc3C(=O)Nc3ccc(Br)cc3)c2c1C	Cruzain inh noDet 13µM
CC(C)(C)C(=O)NC(=S)Nc1cc(C(F)(F)F)ccc1N1CCOCC1	none
COc1ccc(C(=O)Nc2oc(-c3ccccc3)c(-c3ccccc3)c2C#N)cc1OC	none
Cc1ccc(/C=C/C(=O)c2nc3ccccc3[nH]2)cc1	none
CCN(CC)c1ccc(C=C(c2nnnn2-c2ccc(C)cc2)c2nnnn2-c2ccc(C)cc2)cc1	Cruzain inh noDet 32µM
Cc1ccc(-c2noc(-c3nnn(-c4ccc(Br)cc4F)c3C)n2)cc1	none
Cc1ccc(NC(=O)c2ccc(OC(=O)COc3ccc(Cl)cc3C)cc2)cc1	Cruzain inh noDet 13µM
CN(C)c1ccc(C(CNC(=O)Cc2ccc(Cl)cc2)N2CCOCC2)cc1 (stereo not drawn)	none
COc1ccc(CCNC(=O)c2cnn(-c3ccc(F)cc3)c2C2CCN(C(=O)OC(C)(C)C)CC2)c(OC)c1	none
N#Cc1c(NC(=O)Cn2nc(C(F)(F)F)c3c2CCCC3)sc2c1CCC2	Cruzain inh noDet 7.9µM
CCc1cccc(N2C(=O)CS(=O)(=O)C23C(=O)N(Cc2ccc(F)cc2)c2ccc(C)cc23)c1 (stereo not drawn)	Cruzain inh noDet inconclusive
O=C1c2ccccc2C(=O)N1Cc1ccc2c(c1)OCO2	none
CO[C@@H]1/C=C\O[C@]2(C)Oc3c(C)c(O)c4c(O)c(cc(O)c4c3C2=O)NC(=O)/C(C)=C\C=C/[C@H](C)[C@@H](O)[C@H](C)[C@H](O)C(C)[C@H](OC(C)=O)[C@@H]1C (stereo partly drawn)	Cruzain inh noDet inconclusive
CCOC(=O)Cn1c(=O)oc2cc(S(=O)(=O)N3CCN(c4ccc(F)cc4)CC3)ccc21	none
Cc1ccc(C(=O)Oc2oc(-c3ccccc3)nc2C=Nc2ccc(N(C)C)cc2)cc1	Cruzain inh noDet 25µM, Cruzain Triton 28µM
COc1cccc(-n2cc(C(=O)Nc3cccc(C(F)(F)F)c3)c3ccccc3c2=O)c1	none
CN(Cc1ccccc1)C(=O)[C@H](Cc1ccc2ccccc2c1)NC(=O)[C@@H]1CCCN1C(=O)Nc1ccccc1[N+](=O)[O-]	none
N#C/C(=C\c1cn(Cc2cccc(F)c2)c2ccccc12)C(=O)NCc1ccco1	none
CC(C)c1nn2c(=O)cc(COC(=O)c3ccc(NC(=O)CCc4ccccc4)cc3)nc2s1	none
COc1ccc(S(=O)(=O)N(CC(=O)Nc2ccc(C)cc2)c2ccc(C)cc2)cc1OC	none
CS(=O)(=O)N1CCC[C@@]2(CCN(c3ncccn3)C2)C1	none
Cc1c(CNCc2ccc(OC(C)C)cc2)c(C(=O)O)c(C)n1Cc1ccc(Cl)cc1	none
c1ccc(CN2CN=C(Nc3nc4ccccc4s3)NC2)cc1	Cruzain Triton inconclusive
CCCCN(Cc1ccccc1)S(=O)(=O)c1cc(Br)cc2c1N(C(C)=O)CC2	none
COc1ccc(-c2[nH]nc3c2C(c2ccccc2OC(=O)N2CCOCC2)C(C#N)=C(N)O3)cc1 (stereo not drawn)	Cruzain inh noDet inconclusive
Cc1cc(C)n2c(Nc3cccc(C(F)(F)F)c3)c(-c3ccsc3)nc2n1	none
O=C(COC(=O)c1ccc(Cl)c(S(=O)(=O)N2CCN(c3ccc(F)cc3)CC2)c1)Nc1cccc(Cl)c1	Cruzain inh noDet 13µM
Cc1ccc(CNC(=O)/C=C/c2ccccc2Cl)cc1	none
O=C(Nc1ccc2c(c1)OCO2)[C@@H]1[C@@H]2C(=O)N(C3CCCCC3)C(=O)[C@@H]2C2c3ccccc3C=CN21 (stereo partly drawn)	Cruzain inh noDet 20µM
